# Bioassay records deposited in PubChem BioAssay by National Center for Advancing Translational Sciences (NCATS).
# This is a sample that favours compounds with a hit; in the whole collection about 10% have one here.
# HPGD block – qHTS Assay for Inhibitors of HPGD (15-Hydroxyprostaglandin Dehydrogenase); 15-hydroxyprostaglandin dehydrogenase [NAD(+)] (Homo sapiens), P15428; purified HPGD, NADH fluorescence kinetic, PGE2 substrate; Potency, µM, inactives show top-dose activity change, negative = inhibition, usual class: inhibitors; 4.3% of 150,000 active; AID 894, 2007; also: potency is read from the fitted curve at half-maximal effect
# Target sequence (P15428 whole entry, looked up): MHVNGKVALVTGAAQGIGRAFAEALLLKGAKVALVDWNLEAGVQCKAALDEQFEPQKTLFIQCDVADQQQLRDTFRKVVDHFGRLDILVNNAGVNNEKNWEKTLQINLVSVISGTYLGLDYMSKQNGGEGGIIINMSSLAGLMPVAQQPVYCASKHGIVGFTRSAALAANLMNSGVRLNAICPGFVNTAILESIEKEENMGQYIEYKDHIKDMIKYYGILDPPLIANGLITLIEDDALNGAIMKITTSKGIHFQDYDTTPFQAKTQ
#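 20 nM HPGD preincubated 15 min at room temperature with compound in 50 mM Tris-HCl pH 8, 0.01% Tween 20. Started with 1 mM NAD+ and 30 uM prostaglandin E2; NADH fluorescence (360/450 nm) read 5 times over 30-s intervals, last minus first.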
# ALDH1A1 block – qHTS Assay for Inhibitors of Aldehyde Dehydrogenase 1 (ALDH1A1) | Aldehyde dehydrogenase 1A1 (Homo sapiens), P00352 | Purified ALDH1A1, NADH fluorescence, propionaldehyde substrate | Potency, µM (top dose mostly 75.3 µM), for the others: at the top dose activity, negative = inhibition, most hits filed as inhibitors | 7.3% of 220,000 active;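 also: potency is read from the fitted curve at half-maximal effect; plate controls were no enzyme wells and a reference inhibitor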
# Lamin A splicing – qHTS Assay for Modulators of Lamin A Splicing; HeLa LMNA splicing GFP/RFP minigene ratio, 48 h; Potency, µM (top dose mostly 46.1 µM), inactives show top-dose ratio change, negative = inhibition, actives largely listed as inhibitors; 0.01% of 200,000 active; AID 1487, 2009; active = well fitted inhibition curve with a large enough effect in the signal ratio, with a control signal flat, not every such curve was filed as active; inconclusive = small, poorly fitted or top-dose-only effect, or effect the other way, or a change in a side signal; the % refers to the signal ratio; also: potency is read from the fitted curve at half-maximal effect
#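 S3 HeLa cells stably expressing lamin A-EGFP splicing minigene plus DsRed2, 600 cells/well, 48 h compound exposure at 37C. Laser-scanning cytometry; analysed as GFP (500-530 nm)/RFP (575-640 nm) total intensity ratio; 0.5% DMSO vehicle.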
# 12-hLO inh – qHTS Assay for Inhibitors of 12-hLO (12-human lipoxygenase). Polyunsaturated fatty acid lipoxygenase ALOX12 (Homo sapiens), P18054. purified 12-hLO, xylenol orange hydroperoxide absorbance. Potency, µM (highest dose often 57.1 µM), inactives show top-dose activity change, negative = inhibition, hits mostly inhibitors. 0.12% of 150,000 active; active = well fitted inhibition curve with a large enough effect; inconclusive = small, poorly fitted or top-dose-only effect; also: potency is read from the fitted curve at half-maximal effect; nearly all actives have a fitted effect of over 55% in size
#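 Hydroperoxide formation by human 12-lipoxygenase from 40 uM arachidonic acid was followed colorimetrically via ferric-xylenol orange complex, using the 573/405 nm absorbance ratio. Enzyme concentration was 150 nM, with 30 min reaction at room temperature.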
# PNC assembly inh – High Content Assay for Compounds that inhibit the Assembly of the Perinucleolar Compartment | PC3M PTB-GFP, PNC prevalence imaging, 16 h; stronger effect = lower value | activity change (PNC), negative = inhibition, % at 10 µM | 3.1% of 140,000 active;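 active = readout at or below -70, meaning at least 70% loss of cells showing the perinucleolar compartment, a nuclear body marking cancer cells; inconclusive = readout between -30 and a set limit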;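 also: plate controls were DMSO wells for no effect and camptothecin positive control wells for full effect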
#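 Read-out is percentage of cells bearing a perinucleolar compartment, from automated 20x imaging of fixed, Hoechst-stained PC3M PTB-GFP cells. Cells were seeded 4 h, then exposed 16 h to compound (23 nl of library stock) in duplicate plates.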
# Active calls of the source: *; ? = inconclusive; · = no result given; [ ] = remark or other dose. Unless noted, calls follow the shape of the dose curve; as a rule, active = well fitted inhibition curve with a large enough effect (not every such curve was filed as active); inconclusive = small, poorly fitted or top-dose-only effect, or another doubt; inactive = no such curve, though single readings can be large or run the other way. Unless noted, % is scaled to controls: 0 for no effect and ±100 for the full control effect.
SMILES,HPGD block,ALDH1A1 block,Lamin A splicing,12-hLO inh,PNC assembly inh
COc1ccc(C)cc1NC(=O)c1ccc2c(c1)N(Cc1cccc(Cl)c1)C(=O)c1ccccc1S2=O (centres undefined),·,·,16%[46 µM],·,·
CN1CC(c2ccccn2)C2(SC(=S)N(Cc3ccccc3)C2=O)C12C(=O)Nc1ccccc12 (centres undefined),-3%,25µM*,?,-11%,16
CC(=C1C(=O)c2ccccc2C1=O)N1CCN(c2ccc(F)cc2)CC1,·,18µM*,4%[46 µM],·,·
C/C(CC(=O)N(C(C)C)C(C)C)=N\NC(=O)COc1ccc(Br)cc1Br,-24%,11%,4%,-8%,-109*
Oc1ccc(Br)cc1/C=N/n1cnc2ccccc21,14µM*,8%,?,1%,0
CC(NCc1ccc2c(c1)OCO2)C(=O)NC1CCCCC1 (centres undefined),·,35µM*,?,·,·
Cc1ccc(C(NC(=O)NCCCN2CCOCC2)=C(Cl)Cl)cc1F,-14%,0.4µM*,?,3%,-3
COc1ccccc1CNC(=O)Cn1cccc1,16µM*,5%,1%,-4%,?
CC(C)CC(=O)Nc1ccc(Nc2ccccc2)cc1,11µM*,0%,?,7%,-100*
Cc1cc2cc(CNC(=O)CCC(=O)O)ccc2[nH]1,-9%,28µM*,1%,0%,?
COc1cccc(C(=O)CSc2nc3ccccc3n2CC(=O)N(C(C)C)C(C)C)c1,-8%,-2%,-10%,4%,-100*
Cc1ccc2nc(Nc3ccccc3)c(/C=N/O)c(=O)n2c1,11µM*,7%,1%,-3%,-100*
Cc1ccc(Nc2c([N+](=O)[O-])c(=O)oc3ccccc23)cc1,·,?,-2%[46 µM],·,·
CC(=O)Nc1cc(OC(=O)c2ccco2)cc(OC(=O)c2ccco2)c1,-9%,13%,-2%,-3%,8
COCCNc1cc(-c2ccccc2C)ncn1,·,?,-5%,·,·
CCc1ccc(O)c(N=Cc2ccccc2O)c1,1%,?,-25%,?,16
CO[C@H]1C=CO[C@@]2(C)Oc3c(C)c(O)c4c(O)c(c(C=NN5CCN(C)CC5)c(O)c4c3C2=O)NC(=O)C(C)=CC=C[C@H](C)[C@H](O)[C@@H](C)[C@@H](O)[C@@H](C)[C@H](OC(C)=O)[C@@H]1C,25µM*,?,-2%,-27%,-115*
O=C(c1cccc(COc2cccc3ccccc23)c1)N1CCCC1,20µM*,-9%,?,0%,132
O=c1c2ccccc2c(C=NC2CCN(Cc3ccccc3)CC2)c(O)n1Cc1ccc2c(c1)OCO2,·,-12%,-28%[46 µM],·,·
COc1cccc(NC(=O)c2nn(-c3ccc(C)cc3)c(=O)n(C)c2=O)c1,·,·,4%[46 µM],·,·
Oc1ccc2ccccc2c1/C=N/Nc1ccccc1,?,18µM*,4%,-4%,62
CC(=O)C(Sc1nn(C)c(=S)s1)C(=O)Nc1ccccc1 (centres undefined),?,4.5µM*,?,-13%,3
Cc1cc2c(n1-c1ccc(Cl)cc1)CC(C)(C)CC2=O,-15%,-4%,10%,2%,14
CCOc1ccc(N2C(=O)CS/C2=C(\C(Cl)=C(Cl)Cl)[N+](=O)[O-])cc1,-5%,22µM*,11%,-8%,50
CC(C)c1ccc(NC(=O)CCNS(=O)(=O)c2cccc3nonc23)cc1,-26%,25µM*,-8%,1%,-100*
SMILES,HPGD block,ALDH1A1 block,Lamin A splicing,12-hLO inh,PNC assembly inh
CCN(CC)c1ccc(NC(=O)OC)cc1,-12%,9%,-4%,-4%,80
Cc1ccc(NC(=O)/C=C\C(=O)O)c([N+](=O)[O-])c1,-7%,13µM*,1%,-1%,-6
CCOc1c2ccc(C(=O)NCCc3ccc(C)cc3)cc2nn1CC,?,?,4%,4%,-113*
N#Cc1cn(-c2ccccc2)nc1-c1ccccc1,-14%,0%,6%,-13%,26
Cc1cc(C)n(-c2nc(NCc3cccnc3)c3c4c(sc3n2)COC(C)(C)C4)n1,?,?,-11%,7%,13
O=C(C1=C(O)C(=O)N(CCCN2CCOCC2)C1c1ccncc1)c1cc2ccccc2o1 (centres undefined),-7%,14µM*,-11%,-7%,15
Cc1cc(C)c(NC(=O)/C=C\C(=O)O)c([N+](=O)[O-])c1,22µM*,10µM*,-7%,2%,5
CCOC(=O)N/N=C1/C[C@@H](O)[C@@H](O)[C@@H]2[C@@H]3C(=O)N(Cc4ccccc4)C(=O)[C@H]3CC[C@H]12,·,-11%[13.5 µM],·,·,·
C=CCOC(=O)c1cc(-c2ccc(/C=C3\C(=O)NC(=O)C(C#N)=C3C)o2)ccc1Cl,16µM*,10µM*,-8%,-16%,?
Cc1ccc(NC(=O)C2CCN(S(=O)(=O)c3c(C)[nH]c(=O)[nH]c3=O)CC2)cc1,-3%,1%,5%,2%,-98*
COc1cccc(CN(c2ccc3c(c2)CCC3)S(=O)(=O)c2ccc(-n3cnnn3)c(OC)c2)c1,-12%,2.5µM*,?,-1%,?
CC1C=CCCOC1c1ccccc1 (centres undefined),·,-2%[13.5 µM],·,·,·
CC(C)(C)NC(=O)c1cccc(NC(=O)c2ccc(NC(=O)c3ccco3)cc2)c1,-13%,-13%,?,1%,?
CCc1ccc2c(Cl)c(C(=O)N/N=C/c3c[nH]c4ccccc34)sc2c1,-9%,13µM*,?,-2%,90
CC(C)C(=O)Nc1ccc2nc(SCC(=O)N3CCc4ccccc43)sc2c1,·,·,-1%[46 µM],·,·
Cc1ccc(Cl)cc1NC(=O)c1ccc2nc(CCc3ccccc3)oc2c1,·,·,16%[46 µM],·,·
O=c1c2ccccc2cnn1Cc1n[nH]c(=S)n1-c1ccccc1Cl,?,32µM*,-3%,-2%,-17
O=Nc1ccc2oc(=O)ccc2c1,16µM*,0.13µM*,?,-11%,·
CSc1nc(N(C)NC(=O)c2ccc(Cl)cc2)c2ccccc2n1,4%,12%,?,0%,-97*
CC[C@]1(c2ccccc2)NC(=O)N(C)C1=O,2%,5%[20.9 µM],-6%,-2%[25.6 µM],·
Cc1cc(SCn2nnc3ccccc3c2=O)nc2ccccc12,-11%,?,?,-5%,-20
O=C(CNC(=S)NC(=O)c1ccco1)c1ccccc1,-14%,20µM*,3%,-10%,-5
COC(=O)C1=C(C)N(Cc2ccccc2)[C@]23O[C@](C(=O)OC)(C(=O)N2C1c1ccccc1)C1CCOC(=O)C13 (some centres undefined),·,12%[13.5 µM],·,·,·
C=C/C1=C/Cc2ccccc2[C@H](C[N+](=O)[O-])C(C(C)=O)(C(=O)OC)C1 (some centres undefined),-17%,23%,·,1%,·
COc1ccc(CNc2cc(-c3ccoc3)ncn2)c(OC)c1,·,25µM*,?,·,·
CC1CC(C)CN(C(=O)/C(=C\c2ccccc2)c2ccccc2)C1 (centres undefined),11µM*,-9%,-11%,-2%,10
Cc1cc(C)c2cc(CN(Cc3ccc4c(c3)OCO4)Cc3nnnn3Cc3ccco3)c(=O)[nH]c2c1,-28%,4.5µM*,6%,-29%,6
